# Test results from the supplement of paper PMC10849652.
# Of roughly 8,800 targets only a part is listed; those with a hit were picked by preference. About 0.5% of all pairs of compound and target were hits. Unmarked numbers belong to inactive results.
# Experiments:
# Assay in all cases: log2 fold change, soluble protein after heating vs DMSO (PISA); higher = thermal stabilisation; K562 lysate, 10 uM; active = over 0.2 and 3.5 SD of the protein, either way, in both replicates (recomputed)
# [1] = compound: Cc1cn(-c2cc(NC(=O)c3ccc(C)c(Nc4nccc(-c5cccnc5)n4)c3)cc(C(F)(F)F)c2)cn1 [nilotinib]
# Summary of the method: (§1)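 The values are log-two fold changes in thermal stability compared with solvent controls and come from duplicates. They were obtained by TMTpro 16plex LC-MS/MS, with channel sums equalised, on the supernatant after 21,000xg for 90 min. That supernatant came from crude K562 extract at 1 mg/mL protein treated with 10 μM compound for 30 min, heated for 3 min across 48°C-58°C, pooled and brought to 0.5% NP-40 at 4°C.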
# [2] = compound: Cc1nc(Nc2n[nH]c3c2CN(C(=O)N[C@H](CN(C)C)c2ccccc2)C3(C)C)c2sccc2n1
# Summary of the method: as §1
# [3] = compound: Cc1nc(Nc2ncc(C(=O)Nc3c(C)cccc3Cl)s2)cc(N2CCN(CCO)CC2)n1 [dasatinib]
# Summary of the method: as §1
# [4] = compound: Cc1ncc(-c2ccnc(Nc3ccc(S(C)(=O)=O)cc3)n2)n1C(C)C
# Summary of the method: as §1
# [5] = compound: Cn1cc(-c2ccc3c(c2)CCN3C(=O)Cc2cccc(C(F)(F)F)c2)c2c(N)ncnc21
# Summary of the method: as §1
# [6] = compound: Cn1cc(CNCC2CCN(c3ncc(C(=O)NO)cn3)CC2)c2ccccc21 [quisinostat]
# Summary of the method: as §1
# [7] = compound: Cn1cncc1[C@@](N)(c1ccc(Cl)cc1)c1ccc2c(c1)c(-c1cccc(Cl)c1)cc(=O)n2C [tipifarnib]
# Summary of the method: as §1
# [8] = compound: NC(=O)Nc1cc(-c2cccc(F)c2)sc1C(=O)N[C@H]1CCCNC1
# Summary of the method: as §1
# [9] = compound: NC(=O)c1cnc(N[C@@H]2CCCC[C@@H]2N)nc1Nc1cccc(-n2nccn2)c1
# Summary of the method: as §1
# [10] = compound: NC1(c2ccc(-c3nc4ccn5c(=O)[nH]nc5c4cc3-c3ccccc3)cc2)CCC1
# Summary of the method: as §1
# [11] = compound: NCC(=O)Nc1ccc(-n2nc(C(F)(F)F)cc2-c2ccc3c(ccc4ccccc43)c2)cc1
# Summary of the method: as §1
# [12] = compound: O=C(CCCCCCC(=O)Nc1ccccc1)NO [vorinostat]
# Summary of the method: as §1
# [13] = compound: O=C(O)c1ccc2c(c1)nc(Nc1cccc(Cl)c1)c1ccncc12 [silmitasertib]
# Summary of the method: as §1
# [14] = compound: O=C1NC(=O)C(c2cnc3ccccn23)=C1c1cn2c3c(cc(F)cc13)CN(C(=O)N1CCCCC1)CC2
# Summary of the method: as §1
# [15] = compound: c1cn2cc(-c3ccc4cn[nH]c4c3)nc(Nc3ccc(N4CCOCC4)cc3)c2n1 [entospletinib]
# Summary of the method: as §1
# Chain of UniProt O15357 (O15357 whole entry, looked up): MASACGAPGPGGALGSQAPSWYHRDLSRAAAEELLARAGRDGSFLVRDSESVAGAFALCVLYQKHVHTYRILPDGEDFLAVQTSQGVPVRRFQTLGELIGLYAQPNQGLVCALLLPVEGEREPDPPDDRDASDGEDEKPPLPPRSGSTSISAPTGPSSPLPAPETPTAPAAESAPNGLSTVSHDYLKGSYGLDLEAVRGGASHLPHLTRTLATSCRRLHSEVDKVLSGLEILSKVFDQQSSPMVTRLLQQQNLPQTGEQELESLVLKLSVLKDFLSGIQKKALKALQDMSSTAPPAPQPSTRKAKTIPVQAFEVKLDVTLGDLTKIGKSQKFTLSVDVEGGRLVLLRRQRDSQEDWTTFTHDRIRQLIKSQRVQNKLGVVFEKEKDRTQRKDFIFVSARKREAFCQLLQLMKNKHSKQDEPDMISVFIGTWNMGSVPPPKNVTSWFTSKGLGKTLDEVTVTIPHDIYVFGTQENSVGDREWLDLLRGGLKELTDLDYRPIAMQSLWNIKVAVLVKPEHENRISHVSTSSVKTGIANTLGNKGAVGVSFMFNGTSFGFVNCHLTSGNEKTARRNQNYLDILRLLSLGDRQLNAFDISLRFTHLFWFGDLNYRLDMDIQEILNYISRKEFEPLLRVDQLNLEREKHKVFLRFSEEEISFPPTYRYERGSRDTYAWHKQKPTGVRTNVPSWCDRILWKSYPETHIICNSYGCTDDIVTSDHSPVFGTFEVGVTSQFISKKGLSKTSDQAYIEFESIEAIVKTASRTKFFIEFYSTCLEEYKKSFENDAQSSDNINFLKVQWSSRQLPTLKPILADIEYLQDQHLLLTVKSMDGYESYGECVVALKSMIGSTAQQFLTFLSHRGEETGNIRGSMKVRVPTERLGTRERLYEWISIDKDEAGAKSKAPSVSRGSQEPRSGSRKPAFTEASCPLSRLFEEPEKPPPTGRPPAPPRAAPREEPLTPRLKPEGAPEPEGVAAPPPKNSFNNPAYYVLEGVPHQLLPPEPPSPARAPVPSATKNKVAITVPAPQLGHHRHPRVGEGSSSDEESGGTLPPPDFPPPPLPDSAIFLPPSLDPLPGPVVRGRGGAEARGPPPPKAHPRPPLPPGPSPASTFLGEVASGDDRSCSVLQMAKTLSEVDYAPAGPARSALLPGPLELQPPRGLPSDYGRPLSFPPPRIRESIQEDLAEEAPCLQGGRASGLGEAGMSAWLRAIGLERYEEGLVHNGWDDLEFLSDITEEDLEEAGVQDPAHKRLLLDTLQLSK
# Chain of UniProt Q8NC54 (Q8NC54 whole entry, looked up): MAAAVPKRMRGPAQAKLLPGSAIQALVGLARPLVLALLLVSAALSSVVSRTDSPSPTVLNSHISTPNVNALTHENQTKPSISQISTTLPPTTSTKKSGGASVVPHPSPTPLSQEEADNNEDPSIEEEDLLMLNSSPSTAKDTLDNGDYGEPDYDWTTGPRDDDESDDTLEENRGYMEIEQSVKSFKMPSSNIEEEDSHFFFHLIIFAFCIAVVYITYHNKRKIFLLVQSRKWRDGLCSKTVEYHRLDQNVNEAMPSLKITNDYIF
# Chain of UniProt Q9Y5Q8 (Q9Y5Q8 whole entry, looked up): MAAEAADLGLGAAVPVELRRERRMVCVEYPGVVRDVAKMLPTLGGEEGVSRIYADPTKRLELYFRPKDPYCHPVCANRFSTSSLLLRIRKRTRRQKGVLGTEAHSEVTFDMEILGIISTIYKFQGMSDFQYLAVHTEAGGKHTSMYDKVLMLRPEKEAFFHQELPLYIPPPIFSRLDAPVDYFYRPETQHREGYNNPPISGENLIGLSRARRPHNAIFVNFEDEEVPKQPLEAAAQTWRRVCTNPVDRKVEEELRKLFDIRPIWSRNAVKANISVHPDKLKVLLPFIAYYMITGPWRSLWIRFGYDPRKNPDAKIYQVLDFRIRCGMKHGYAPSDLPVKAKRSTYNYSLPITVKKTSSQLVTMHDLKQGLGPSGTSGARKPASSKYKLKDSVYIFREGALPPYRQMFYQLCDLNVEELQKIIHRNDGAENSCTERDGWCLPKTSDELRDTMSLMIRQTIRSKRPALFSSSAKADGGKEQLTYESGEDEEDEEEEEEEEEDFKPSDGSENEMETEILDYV
# Chain of UniProt P55084 (P55084 whole entry, looked up): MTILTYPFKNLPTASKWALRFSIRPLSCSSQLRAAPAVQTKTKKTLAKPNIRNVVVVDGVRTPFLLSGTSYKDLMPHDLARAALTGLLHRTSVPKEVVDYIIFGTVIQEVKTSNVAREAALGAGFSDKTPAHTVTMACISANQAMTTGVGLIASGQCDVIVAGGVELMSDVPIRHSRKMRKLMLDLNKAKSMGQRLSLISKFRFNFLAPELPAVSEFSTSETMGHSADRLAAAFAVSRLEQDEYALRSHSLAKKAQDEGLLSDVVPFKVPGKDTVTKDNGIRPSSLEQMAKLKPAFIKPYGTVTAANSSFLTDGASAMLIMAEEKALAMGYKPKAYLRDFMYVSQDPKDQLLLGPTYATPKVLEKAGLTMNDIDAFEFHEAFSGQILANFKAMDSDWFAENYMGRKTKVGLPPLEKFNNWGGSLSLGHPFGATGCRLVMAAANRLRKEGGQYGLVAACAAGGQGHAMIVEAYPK
# Chain of UniProt Q9BX10 (Q9BX10 whole entry, looked up): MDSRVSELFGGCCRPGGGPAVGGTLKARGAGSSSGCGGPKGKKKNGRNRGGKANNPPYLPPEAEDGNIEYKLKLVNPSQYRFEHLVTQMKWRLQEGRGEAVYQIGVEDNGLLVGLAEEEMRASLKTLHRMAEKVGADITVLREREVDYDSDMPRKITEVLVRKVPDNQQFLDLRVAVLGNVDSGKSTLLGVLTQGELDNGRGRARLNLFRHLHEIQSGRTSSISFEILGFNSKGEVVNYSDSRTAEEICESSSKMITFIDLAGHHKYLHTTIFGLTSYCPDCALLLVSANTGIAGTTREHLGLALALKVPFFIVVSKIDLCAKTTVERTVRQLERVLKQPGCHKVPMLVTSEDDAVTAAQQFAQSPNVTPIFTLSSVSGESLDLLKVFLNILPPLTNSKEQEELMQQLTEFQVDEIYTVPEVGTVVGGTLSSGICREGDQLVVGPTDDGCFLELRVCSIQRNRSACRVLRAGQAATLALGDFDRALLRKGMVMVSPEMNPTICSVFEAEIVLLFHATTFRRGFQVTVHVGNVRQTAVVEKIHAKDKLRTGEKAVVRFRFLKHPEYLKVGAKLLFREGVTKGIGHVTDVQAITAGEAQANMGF
# Chain of UniProt Q9BT25 (Q9BT25 whole entry, looked up): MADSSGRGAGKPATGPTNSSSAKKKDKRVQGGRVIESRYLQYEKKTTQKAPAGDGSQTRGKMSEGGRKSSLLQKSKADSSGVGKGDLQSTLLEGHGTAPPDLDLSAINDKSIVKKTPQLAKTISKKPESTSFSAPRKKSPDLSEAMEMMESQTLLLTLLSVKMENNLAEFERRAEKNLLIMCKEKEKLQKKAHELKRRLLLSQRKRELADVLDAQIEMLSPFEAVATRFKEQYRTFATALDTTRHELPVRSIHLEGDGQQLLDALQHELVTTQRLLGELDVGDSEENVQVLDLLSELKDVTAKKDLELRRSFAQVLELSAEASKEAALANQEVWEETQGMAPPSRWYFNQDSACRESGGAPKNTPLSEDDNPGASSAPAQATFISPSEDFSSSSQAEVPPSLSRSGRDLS
# Chain of UniProt Q9UBN7 (Q9UBN7 whole entry, looked up): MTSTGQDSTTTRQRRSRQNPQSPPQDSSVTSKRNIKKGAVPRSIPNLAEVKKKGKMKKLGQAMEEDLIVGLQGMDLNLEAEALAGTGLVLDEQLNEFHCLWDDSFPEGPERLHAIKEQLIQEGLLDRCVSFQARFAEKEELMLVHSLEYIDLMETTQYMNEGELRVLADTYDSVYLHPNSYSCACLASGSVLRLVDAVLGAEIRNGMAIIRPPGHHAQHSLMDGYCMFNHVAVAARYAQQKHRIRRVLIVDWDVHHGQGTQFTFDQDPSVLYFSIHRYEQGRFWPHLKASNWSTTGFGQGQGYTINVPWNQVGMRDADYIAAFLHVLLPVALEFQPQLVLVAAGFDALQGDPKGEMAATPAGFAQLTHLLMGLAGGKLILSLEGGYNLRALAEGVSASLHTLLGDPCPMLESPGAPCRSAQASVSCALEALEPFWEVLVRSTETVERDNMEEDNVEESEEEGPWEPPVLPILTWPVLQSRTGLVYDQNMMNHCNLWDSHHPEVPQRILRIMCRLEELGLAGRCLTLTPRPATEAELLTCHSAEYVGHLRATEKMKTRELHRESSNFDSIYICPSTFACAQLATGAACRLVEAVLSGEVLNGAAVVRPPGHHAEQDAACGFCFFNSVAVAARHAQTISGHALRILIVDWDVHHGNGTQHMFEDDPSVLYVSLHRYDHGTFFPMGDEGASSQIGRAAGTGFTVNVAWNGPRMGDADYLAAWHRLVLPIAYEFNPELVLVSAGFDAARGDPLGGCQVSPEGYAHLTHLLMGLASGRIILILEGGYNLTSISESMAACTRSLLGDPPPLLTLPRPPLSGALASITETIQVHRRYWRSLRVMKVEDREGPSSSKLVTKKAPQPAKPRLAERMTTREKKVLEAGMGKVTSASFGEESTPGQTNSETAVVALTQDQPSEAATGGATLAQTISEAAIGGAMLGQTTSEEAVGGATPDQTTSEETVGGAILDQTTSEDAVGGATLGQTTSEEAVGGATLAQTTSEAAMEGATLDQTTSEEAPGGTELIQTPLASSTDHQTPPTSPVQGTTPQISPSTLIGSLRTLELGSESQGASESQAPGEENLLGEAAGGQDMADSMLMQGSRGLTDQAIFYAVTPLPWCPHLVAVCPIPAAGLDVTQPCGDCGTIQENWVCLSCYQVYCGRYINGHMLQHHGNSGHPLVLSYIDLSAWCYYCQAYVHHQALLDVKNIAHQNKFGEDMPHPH
# Chain of UniProt P26583 (P26583 whole entry, looked up): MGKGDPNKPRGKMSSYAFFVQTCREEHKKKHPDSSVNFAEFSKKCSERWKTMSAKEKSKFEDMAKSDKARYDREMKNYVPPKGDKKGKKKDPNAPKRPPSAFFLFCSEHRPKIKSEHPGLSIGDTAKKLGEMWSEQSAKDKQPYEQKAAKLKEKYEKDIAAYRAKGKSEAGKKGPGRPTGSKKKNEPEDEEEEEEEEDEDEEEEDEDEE
Target,log2 fold change [1],log2 fold change [2],log2 fold change [3],log2 fold change [4],log2 fold change [5],log2 fold change [6],log2 fold change [7],log2 fold change [8],log2 fold change [9],log2 fold change [10],log2 fold change [11],log2 fold change [12],log2 fold change [13],log2 fold change [14],log2 fold change [15]
INPPL1 (UniProt O15357),-0.007,-0.001,-0.031,-0.02,0.035,0,-0.026,0.032,0.028,0.003,0.025,-0.528 (active),0.057,0.017,-0.015
HMGB2 (UniProt P26583),0.045,-0.042,0.057,0.077,0.018,0.065,0.033,-0.014,-0.018,0,0.004,0.122,-0.052,0.047,0.003
HACE1 (UniProt Q8IYU2),-0.027,0.043,-0.154,0.035,-0.084,0.061,-0.175,0.181,0.028,-0.02,0.183,-0.126,-0.002,0.084,0.012
KDM1A (UniProt O60341),-0.009,0.007,-0.023,0.005,0.012,-0.045,-0.052,0.029,0.007,-0.026,0.01,-0.163,0.009,-0.009,0.01
HAUS8 (UniProt Q9BT25),0.025,0.026,-0.073,0.005,0.015,-0.085,0.004,0.042,0.02,0.006,0.083,-0.38 (active),0.022,0.018,-0.051
HMGN4 (UniProt O00479),0.049,-0.072,0.192,0.009,0.003,0.171,0.001,-0.019,0.012,-0.028,-0.095,0.192,-0.012,0.067,0.163
ITPKA (UniProt P23677),-0.005,0.045,-0.064,-0.001,-0.002,-0.026,-0.001,0.044,0.021,-0.027,0.033,-0.36 (active),0.09,-0.101,0.081
HADHB (UniProt P55084),0.052,-0.028,-0.026,0.022,0.066,-0.064,0.028,-0.122,-0.076,0.073,0.047,-0.199,-0.033,0.269,0.063
KCTD20 (UniProt Q7Z5Y7),0.054,-0.021,-0.096,0.074,0.039,-0.138,-0.028,0.109,0.089,-0.007,-0.137,-0.323 (active),0.035,0.053,0.091
GSTP1 (UniProt P09211),0.006,-0.001,-0.035,-0.003,-0.01,-0.016,0.029,-0.029,-0.004,0.01,-0.011,-0.352 (active),0.127,0.04,-0.001
ISCA1 isoform 2 (UniProt Q9BUE6),0.043,0.251,0,0.111,-0.002,0.025,0.026,-0.05,-0.007,0.013,-0.005,0.043,0.015,0.004,0.071
GTF3C5 isoform 3 (UniProt Q9Y5Q8),0.023,-0.023,-0.017,-0.018,0.019,-0.063,-0.004,0.05,-0.006,0.005,0.002,-0.296 (active),0.016,0.04,-0.021
KATNBL1 (UniProt Q9H079),-0.057,-0.143,0.068,-0.159,-0.073,0.035,0.198,0.158,0.017,0.023,0.111,-0.176,-0.02,0.144,0.234
IMPACT (UniProt Q9P2X3),0.087,-0.066,0.013,-0.687 (active),0.04,-0.103,-0.13,0.11,0.071,0.087,0.019,-0.125,-0.096,-0.082,-0.027
GTPBP2 (UniProt Q9BX10),0.016,-0.009,-0.023,-0.014,0.005,-0.136,-0.079,0.042,0.04,0.046,0.029,-0.289 (active),0,-0.003,0.056
KCT2 (UniProt Q8NC54),-0.034,0.008,0.025,-0.025,0.043,0.031,0.001,0.024,0.051,0.005,0.015,0.157,0.005,-0.04,-0.026
HSP90AA4P (UniProt Q58FG1),-0.157,0.052,0.029,-0.062,0.038,-0.145,0.01,-0.065,-0.047,-0.024,0.026,0.047,-0.087,-0.047,0.017
HSPA8 (UniProt P11142),-0.01,0.002,0.013,0.004,-0.007,0.022,0,-0.024,-0.008,0.003,-0.008,0.105,-0.009,-0.011,-0.002
ISY1 isoform 1 (UniProt Q9ULR0),0.012,0.026,0.002,-0.024,-0.082,-0.036,-0.018,0.014,-0.012,-0.01,-0.163,0.05,0.032,-0.01,-0.02
KHDRBS1 (UniProt Q07666),-0.032,-0.012,-0.048,-0.011,-0.003,0.037,0.032,0.005,0.011,0.028,0.005,-0.583 (active),0.018,0.016,0.008
HDAC6 (UniProt Q9UBN7),0.078,-0.016,-0.06,-0.034,0.042,0.031,0.024,-0.01,0.034,-0.027,-0.039,0.513 (active),0.016,-0.047,0.007
